TROY signal inh = inhibitors of TROY-dependent NF-kB signaling. 0.98% of 360,000 active. Q293 LMP1-TROYcd NF-kB luciferase reporter, 4 h. AID 1347056. inhibition, % at 10 µM;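 active = compounds whose plate-normalised and pattern-corrected inhibition of the luciferase reporter signal at the single screening dose is 50% or more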
TWEAK Fn14 block = TWEAK-Fn14 signaling inhibition; inhibition, % at 10 µM; TWEAK-stimulated Fn14 reporter cells, luciferase luminescence, 8 h; 2% of 360,000 active; in the data active = inhibition above about 50%
Peg3 prom inh-1 = reduces Peg3 promoter-driven luciferase expression in HeLa | AID 588405 | HeLa PEG-Prom luciferase reporter, luminescence, overnight | inhibition, % at 20 µM | 1.7% of 360,000 active;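 active = inhibition of at least 50% at 20 µM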
Shn3 3UTR inh = Schnurri-3 reporter inhibition in Clone20 osteoblasts; Clone20 osteoblast Shn3 3'UTR firefly luciferase, 24 h; inhibition, % at 12.5 µM; 0.52% of 360,000 active;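 active = mean inhibition of at least 75% with every replicate also reaching 75%; inconclusive = mean inhibition at least 75% but some replicate below; inactive = mean inhibition below 75%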;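 note: 0% = median of neutral control wells and 100% = pilot-screen positive control compound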
TRPM1 prom inh = inhibitors of MITF-driven TRPM1 promoter in melanoma cells; SK-MEL-5 TRPM1 promoter luciferase, 24 h; inhibition, % at 12.5 µM; 0.83% of 330,000 active; AID 488899;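 active = mean inhibition across replicates of 60% or more, whatever share of single replicates reaches that level; inconclusive = some that reach 60%, reason not given; inactive = mean inhibition across replicates below 60%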
LMP1 NFkB inh = inhibitors of Epstein-Barr LMP1-induced NF-kappaB reporter; LMP1-induced NF-kappaB luciferase reporter cells, luminescence; inhibition, % at 12.5 µM; 0.69% of 350,000 active; AID 504558; in the data active = inhibition above about 41%; inconclusive = no clear call, values can overlap the other calls;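 note: 0% = neutral control wells and 100% = reference inhibitor control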
Peg3 prom inh-2 = Peg3 promoter inhibition confirmation | shares compounds with Peg3 prom inh-1 | HeLa PEG-Prom luciferase reporter, luminescence, overnight | inhibition, % at 20 µM | 84% of 1,300 active;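 active = at 20 µM dose, 40% or more inhibition averaged across four replicates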
* hit, by the source's call; ? = inconclusive; nt = no result given. Compounds with a hit are over-represented: about 4.1% of the library has one in this group of screens.

SMILES	TROY signal inh	TWEAK Fn14 block	Peg3 prom inh-1	Shn3 3UTR inh	TRPM1 prom inh	LMP1 NFkB inh	Peg3 prom inh-2
O=C(/C=C/c1cccnc1)c1ccc(NC(=O)c2cccc(Br)c2)cc1	-10.2	-26.1	24.3	-0.5	-4.1	-2.5	nt
CCN1CCN(c2ccc(S(=O)(=O)N3CCOCC3)cc2NC(=O)/C=C/c2ccc([N+](=O)[O-])cc2)CC1	-17.4	-17.1	69.6*	2.8	64.2*	2.2	74.9*
Cc1ccccc1CSCC(=O)NC1CCCC1	-2.8	-9.6	-38.2	-21.6	-33.8	-5.3	nt
COc1ccccc1NS(=O)(=O)c1ccc(C)c(C(=O)NC2CCN(Cc3ccccc3)CC2)c1	13.7	17.1	4.1	54.3	17.0	5.3	nt
Cc1ccc(N=Nc2cc(C)ccc2O)c(C)c1	-47.2	-36.8	-257.5	-64.5	-49.4	-12.7	nt
CN(C)CCCN(C(=O)c1ccc(C(=O)c2ccccc2)cc1)c1nc2cc3c(cc2s1)OCO3	9.2	-24.0	85.9*	34.1	18.7	2.3	90.2*
COc1ccc(NC(=O)NNC(=O)COc2ccc3cc(Br)ccc3c2)c(OC)c1	-1.5	16.9	21.6	-26.2	4.4	-12.9	nt
O=C(O)c1ccc(N/N=C/c2ccc3c(c2)OCO3)cc1	82.2*	102.0*	94.4*	60.1	83.4*	64.8*	81.8*
COc1ccc(C[C@H]2CN3C(=NC[C@@H]3Cc3ccc(O)cc3)N2C[C@H](C)NC(=O)CCC2CCCCC2)cc1	7.9	-15.8	63.1*	6.2	-4.3	-0.7	28.9
CCCNC(=O)COC(=O)c1ccccc1C(=O)c1ccc(Cl)c([N+](=O)[O-])c1	66.6*	99.4*	106.2*	9.6	86.9*	48.0*	98.5*
CC1=C(C(=O)Nc2ccc(C(=O)NC(C)c3ccccc3)cc2)SCCO1 (centres undefined)	-13.5	-55.1	3.0	16.0	-8.8	7.6	nt
CN1CCN(CCNC(=O)c2ccc3nc(-c4ccc(F)cc4)c(-c4ccc(F)cc4)nc3c2)CC1	10.3	-29.9	74.4*	-3.1	89.4*	-5.1	90.0*
CCc1cccc(CC)c1NC(=S)NCCc1c(C)[nH]c2ccc(C)cc12	6.2	-36.2	69.0*	17.0	2.7	-5.3	85.4*
COc1ccc(NC(=O)c2cc3c(Cl)nc4ccccc4c3s2)c(OC)c1	6.6	-43.0	52.4*	0.0	10.7	4.9	15.1
CN(C)S(=O)(=O)c1cccc(-c2nn(-c3ccccc3)cc2/C=C(\C#N)c2nc3ccccc3[nH]2)c1	0.9	6.7	2.5	13.9	-0.3	-6.1	nt
CCCc1ccc(C(=O)O/N=C(\N)c2ccccn2)cc1	83.3*	99.0*	107.7*	75.3	73.3*	69.2*	96.9*
O=C(c1cnc(N2CCN(c3ncccn3)CC2)c2ccccc12)N1CCN(c2ncccn2)CC1	32.1	39.6	60.2*	35.6	-4.6	9.5	34.4
CCCC(=O)Nc1nc(-c2ccc3c(c2)CCN3S(C)(=O)=O)cs1	10.9	8.5	-60.9	-0.8	-29.3	8.6	nt
CCOC(=O)Cc1csc(NC(=S)NC(=O)c2ccc(Cl)cc2)n1	27.0	0.1	51.4*	20.5	11.4	5.0	70.0*
Cn1cc(S(=O)(=O)NC2CCCCC2)c(=O)n(C)c1=O	-32.5	19.3	-0.6	-1.0	10.7	-4.1	nt
O=C(CCl)Nc1ccccc1Sc1ccc(Cl)cc1	-14.6	88.0*	105.5*	40.8	63.6*	11.2	84.6*
O=C(NC1=NCCS1)C1COc2ccccc2O1 (centres undefined)	86.0*	105.6*	106.2*	79.5	79.8*	70.7*	82.3*
CCN(Cc1ccccc1)S(=O)(=O)c1ccc(C(=O)N(CCCN(C)C)c2nc3cc4c(cc3s2)OCCO4)cc1	15.9	6.3	53.3*	-18.0	44.6	-33.7	72.5*
CC(C)CN(C(=O)COC(=O)c1nc(Cl)ccc1Cl)c1c(N)n(Cc2ccccc2)c(=O)[nH]c1=O	9.4	-0.1	6.8	-14.7	5.8	5.6	nt
COc1cc(/C=C2/C(=O)ON=C2C)cc(Cl)c1O	6.4	-4.8	12.6	75.0	17.8	-7.2	nt
SMILES	TROY signal inh	TWEAK Fn14 block	Peg3 prom inh-1	Shn3 3UTR inh	TRPM1 prom inh	LMP1 NFkB inh	Peg3 prom inh-2
O=C(O)CCC(=O)N1CC=C(c2ccccc2)CC1	9.2	5.3	-7.8	6.6	-4.2	-5.3	nt
CCOC(=O)c1ccccc1NC(=O)CSc1ccc(-c2ccccn2)nn1	9.8	-6.7	46.5	29.8	27.8	-2.5	nt
Cc1ccc(S(=O)(=O)N2CCN(C(=O)COC(=O)CCCOc3ccccc3)CC2)c(C)c1	7.6	9.7	5.6	10.6	-5.8	0.1	nt
Cc1ccc(C(C[N+](=O)[O-])Sc2ccc(N)cc2)cc1 (centres undefined)	-36.2	-15.0	105.5*	nt	67.5*	4.3	97.3*
CC(=O)c1cccc(NC(=O)C2CC(=O)N(c3ccc4c(c3)OCCO4)C2)c1 (centres undefined)	-2.1	3.8	3.2	3.6	3.4	39.0	nt
CC(=O)Nc1cccc(NC(=O)c2cc(-c3cccnc3)nc3ccc(Cl)cc23)c1	-0.1	24.4	56.9*	1.6	0.9	-2.8	47.3*
FC(F)(F)c1cc(C(F)(F)F)c2ccc(N3CCN(c4ccc(Cl)cc4)CC3)nc2n1	-5.0	-11.6	12.7	-1.0	-9.7	7.0	nt
CCN1C/C(=C/c2ccc(N3CCOCC3)cc2)C(=O)/C(=C/c2ccc(N3CCOCC3)cc2)C1	8.2	16.8	101.2*	65.5	93.1*	-68.6	97.1*
Cc1ccccc1OCC(O)CNC1CCC(NCC(O)COc2ccccc2C)CC1 (centres undefined)	11.1	-37.5	101.2*	97.0*	99.1*	-35.4	99.5*
COc1cc2c(C(=O)N3CCN(C)CC3)c(C)oc2cc1Br	15.2	11.3	7.5	8.8	-6.8	-4.0	nt
O=C(CNc1ccc2ccccc2c1)N/N=C/c1ccc([N+](=O)[O-])o1	21.5	17.4	-19.7	5.8	58.7	-12.4	nt
O=C(N/N=C/c1cccc2nccnc12)c1ccccc1O	-21.5	-27.8	8.1	44.7	23.1	5.3	nt
Cn1c(=O)c(Oc2cc(Cl)cc(Cl)c2)nc2ccccc21	-16.9	-13.0	68.0*	-1.7	0.0	-7.7	35.9
Cc1ccc(C(C(=O)NCc2ccco2)N(C(=O)CNC(=O)c2cccs2)c2c(C)cccc2C)cc1 (centres undefined)	15.4	-12.5	65.6*	31.1	12.8	-4.0	23.0
CC(C)CNC(=O)[C@H]1N2C(=O)c3ccccc3C2SC1(C)C (some centres undefined)	-14.9	-9.0	11.4	-11.0	7.0	-2.4	nt

Compound activity: PubChem BioAssay, several laboratories
